# GPR151 activ: activators of human GPR151; Q8TDV0; AID 1508602; 650,000 compounds, 1% hits; PathHunter beta-arrestin GPR151 cells, luminescence; activation, % at 11.2 µM; in the data active = activation above about 4.9%;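 note: 0% = median of compound wells and 100% = cells with positive control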
# MITF inh: inhibitors of human MITF | O75030 | AlphaScreen MITF homodimerization, bead proximity signal | inhibition, % at 2.6 µM | 650,000 compounds, 0.91% hits; in the data active = inhibition above about 50%;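 note: 0% = vehicle wells with protein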
# FBW7 activator: human FBW7 E3 ligase activation, primary screen | Q969H0 | AlphaScreen FBW7–phospho-cyclin E peptide binding, activator screen | normalized activity (activation), % at 26.1 µM | 650,000 compounds, 0.13% hits | AID 1259310; in the data active = normalized activity above about 1.9%;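 note: purified mutant Fbw7 with reduced substrate affinity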
# TEAD-YAP inh: TEAD-YAP interaction inhibition. inhibition, % at 9.12 µM. AID 1259422. HEK-TIYL cells, TEAD-Gal4/YAP UAS-luciferase luminescence. 640,000 compounds, 1.4% hits; in the data active = inhibition above about 32%;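 note: 0% = median of test compound wells and 100% = reference inhibitor wells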
# MITF inh conf: confirmation of human MITF inhibitors | AlphaScreen MITF homodimerization, biotin/His-MITF beads | inhibition, % at 2.6 µM | 4,700 compounds, 16% hits | shares compounds with MITF inh;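 active = inhibition above a cutoff derived from the DMSO control wells, cut at about 28% in these data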;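 note: 0% = MITF dimer wells with DMSO only; inhibitors lower the bead chemiluminescence by keeping MITF from dimerizing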
# AlphaScreen DR: AlphaScreen optical interference, dose response counter-screen. AID 1259373. shares compounds with MITF inh. 480 compounds, 6% hits. IC50, µM. AlphaScreen optical interference counterscreen, cell-free; call rule not given here
# AlphaScreen intf2: AlphaScreen optical interference, counter-screen; inhibition, % at 2.6 µM; 4,700 compounds, 7.6% hits; LysRS AlphaScreen counterscreen, signal interference, triplicate; shares compounds with MITF inh;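 active = inhibition above a cutoff derived from the DMSO control wells, cut at about 30% in these data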
# GPR151 confirm: human GPR151 activation, confirmation screen; activation, % at 11.2 µM; AID 1508609; 6,700 tested, under 10 active; GPR151 PathHunter beta-arrestin cells, luminescence, 90 min; % of EA-reagent control over plate median; shares compounds with GPR151 activ;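 active = mean percent activation across replicates above the confirmation screen cutoff of 4.91%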
# GPR119 ag: activates human GPR119 in a GPR151 counter-screen. activation, % at 11.2 µM. shares compounds with GPR151 activ. GPR119 PathHunter beta-arrestin cells, luminescence, 90 min; 0 = compound-well median, 100 = enzyme-acceptor control. 6,700 compounds, 0.3% hits;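 active = mean percent activation in the counterscreen above 29.09%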;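 note: counterscreen on off-target GPR119 to flag nonselective hits from the GPR151 activator screen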
# Target sequence (Q8TDV5 whole entry, looked up): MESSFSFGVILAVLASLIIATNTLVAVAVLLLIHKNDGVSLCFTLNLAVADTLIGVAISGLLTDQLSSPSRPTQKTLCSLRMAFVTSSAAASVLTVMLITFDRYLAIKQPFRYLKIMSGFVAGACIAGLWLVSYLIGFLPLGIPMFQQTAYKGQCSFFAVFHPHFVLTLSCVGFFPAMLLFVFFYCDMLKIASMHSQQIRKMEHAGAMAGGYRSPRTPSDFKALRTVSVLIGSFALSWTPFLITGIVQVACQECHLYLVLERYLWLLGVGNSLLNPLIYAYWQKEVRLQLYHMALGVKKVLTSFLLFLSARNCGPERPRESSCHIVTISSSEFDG
# An asterisk follows results filed as active; nt = no result shown; ! = a repeat was not active. Most compounds without a hit are left out; they make up all but 3.4% or so of the library.
SMILES,GPR151 activ,MITF inh,FBW7 activator,TEAD-YAP inh,MITF inh conf,AlphaScreen intf2,GPR151 confirm,GPR119 ag,others
CC(=O)N/C(N)=N/c1nc2cc(C)ccc2o1,5.4*!,11,0,-41,nt,nt,0,0,
c1ccc2c(c1)OCC(c1nc3c(-c4ccncc4)cncc3[nH]1)O2 (stereo not drawn),0,61*,0,-4,39*,10,nt,nt,AlphaScreen DR=>6.5
CCCC(=O)Nc1c2c(nn1-c1cccc(C)c1C)CS(=O)C2 (stereo not drawn),3,-2,0,3,nt,nt,nt,nt,
CC(=O)c1cccc(OCCCCN2CCN(C)CC2)c1,5.1*,55*,0,7,3,16,0,6,
CCCCNC(=O)CC1Nc2c3ccccc3nc(=S)n2C1=O (stereo not drawn),9.6*,14,0,-5,nt,nt,-2,-15,
COc1ccc(OCC2c3cc(OC)c(OC)cc3CCN2C(=O)c2ccc([N+](=O)[O-])cc2)cc1 (stereo not drawn),0,-17,0,-11,nt,nt,nt,nt,
Fc1ccccc1-c1cc(NCCCn2ccnc2)nc(-c2ccncc2)n1,7.5*,62*,-1,3,34*,41*,-1,-7,
O=C(C1CCN(Cc2nc3ccccc3[nH]2)CC1)N1CCN(c2ccc(F)cc2)CC1,-1,58*,0,15,10,14,nt,nt,
COc1ccccc1/C=N/NC(=O)c1[nH]nc(-c2ccccc2)c1C,-2,10,0,-59,nt,nt,nt,nt,
Clc1cc2c(c3ncccc13)OCN(CCCN1CCOCC1)C2,5.2*,92*,0,27,102*,100*,0,3,
COc1cccc(C=O)c1OCc1ccc(Br)cc1,-2,-9,0,-8,nt,nt,nt,nt,
COc1cccc(C(=O)Oc2ccc(C=O)cc2Br)c1,1,2,0,-2,nt,nt,nt,nt,
Cc1ncn(-c2ccc(N(C)c3ncc4cccc(-c5ccn[nH]5)c4n3)cc2)n1,0,58*,1,15,57*,10,nt,nt,AlphaScreen DR=>6.5
Cc1oc2ccc(Cl)cc2[n+]1CCCS(=O)(=O)O,-1,8,1,9,nt,nt,nt,nt,
Cc1sc2nc(C3CCCN(C(=O)c4ccco4)C3)[nH]c(=O)c2c1C (stereo not drawn),-1,12,0,-31,nt,nt,nt,nt,
COC(=O)c1cc(S(=O)(=O)NCCc2ccccc2)c[nH]1,1,14,1,10,nt,nt,nt,nt,
COc1ccc(C(=O)NCC(=O)N/N=C/c2ccc(O)c([N+](=O)[O-])c2)cc1OC,0,11,0,2,nt,nt,nt,nt,
CC(=O)Nc1ccc(C(=O)OCC(=O)Nc2cc(C)cc(C)c2)cc1,1,9,0,4,nt,nt,nt,nt,
CCOc1ccc(CN2CCN(C(=O)c3ccccc3OC)CC2)cc1,1,57*,0,31,4,16,nt,nt,
CN(C)c1ccc(-c2cnc3c(n2)[nH]c(=O)n3-c2ccccc2)cc1,6.0*,-1,0,-10,nt,nt,-1,-7,
O=C(O)c1cc(N=Cc2ccco2)ccc1O,5.0*,51*,0,-6,81*,-2,2,16,AlphaScreen DR=>6.5
CCN1CCN(Cc2ccc(NC(=O)Nc3ccc(OC)cc3)cc2)CC1,3,22,1,-33,nt,nt,nt,nt,
CCC(C)(C)c1ccc(OCCN2CCNCC2)c(Cl)c1,1,61*,0,-1,-8,-6,nt,nt,
O=C(O)CCN(CCC(=O)O)c1ccc(O)cc1,2,69*,-1,-19,48*,-10,nt,nt,AlphaScreen DR=>6.5
CCN1CCN(CCOc2cc(C)ccc2C)CC1,17*,65*,0,4,6,12,0,-3,
SMILES,GPR151 activ,MITF inh,FBW7 activator,TEAD-YAP inh,MITF inh conf,AlphaScreen intf2,GPR151 confirm,GPR119 ag,others
Cc1nc(NCCCn2ccnc2)cc(-c2cccc(C(F)(F)F)c2)n1,-1,61*,-1,-44,-4,18,nt,nt,
CC(C)N(CCNc1nc(Nc2nccc3ccccc23)nc2c1ncn2C1CCCCC1)C(C)C,-2,-12,0,-4,nt,nt,nt,nt,
COc1cccc(-c2noc(-c3cccc(C)c3)n2)c1,-1,-30,0,-37,nt,nt,nt,nt,
FC(F)(F)c1cccc(OCCCCNCCN2CCOCC2)c1,5.8*,65*,0,7,-2,9,0,-5,
Cc1ccc(S(=O)(=O)N2CCN(Cc3ccccc3Cl)CC2)cc1,3,57*,0,-14,-4,-7,nt,nt,
COC(=O)C1=C(O)/C(=C\c2ccc(F)cc2)N=C1C,8.6*,-6,0,6,nt,nt,1,-7,
N/C(=N\OC(=O)/C=C/c1ccccc1)c1cccnc1,-1,13,0,-52,nt,nt,nt,nt,
Cc1ccc(N2C(=O)c3ccccc3NC2c2cccc([N+](=O)[O-])c2)cc1 (stereo not drawn),8.6*,63*,0,-9,77*,6,0,-12,AlphaScreen DR=>5.2
CCOC(=O)C1=C(C)N=c2s/c(=C\c3ccc(C(C)C)cc3)c(=O)n2C1c1ccc(OC)cc1 (stereo not drawn),7.0*,-2,0,-8,nt,nt,0,-2,
CCn1ccnc1CN1CCN(Cc2cccc(OC)c2)C(CCO)C1 (stereo not drawn),18*,53*,0,-9,28*,16,0,2,AlphaScreen DR=>6.5
CCOC(=O)C1=C(C)N=c2s/c(=C\c3ccc(C(C)C)cc3)c(=O)n2C1c1ccc(C(C)C)cc1 (stereo not drawn),0,5,0,10,nt,nt,nt,nt,
CCOc1cc(C)c(C(C)C)cc1S(=O)(=O)N1CCN(C)CC1,2,5,0,2,nt,nt,nt,nt,
COc1cc(/C=N/NC(=O)COc2ccc(Cl)cc2Br)ccc1O,0,13,0,6,nt,nt,nt,nt,
c1cncc(CN2CCN(Cc3cccc4ccccc34)CC2)c1,11*,83*,0,-4,4,1,-1,-20,
O=[N+]([O-])c1ccccc1CN1CCC(N2CCCC2)CC1,0,57*,0,-10,10,2,nt,nt,
COc1ccc(CCNC(=O)CSc2nc3ccsc3c(=O)n2CCc2ccc(OC)c(OC)c2)cc1OC,0,4,0,8,nt,nt,nt,nt,
COc1ccccc1C(=O)Nn1c(-c2ccc(Br)cc2)nc2ccccc2c1=O,0,-1,0,7,nt,nt,nt,nt,
Nc1nnc(SCC(=O)OCC(=O)Nc2ccc(Br)cc2)s1,0,5,0,16,nt,nt,nt,nt,
O=C(CN1C(=O)C2C3C=CC(C4CC34)C2C1=O)Oc1ccc2ccccc2c1 (stereo not drawn),3,-4,0,-3,nt,nt,nt,nt,
CCOc1ccc(-n2nc(C(=O)Nc3cc(OC)ccc3OC)c3ccccc3c2=O)cc1,-1,4,0,-2,nt,nt,nt,nt,
CCN1CCN(CC#CCOc2ccccc2OC)CC1,9.7*,82*,0,7,8,13,-1,-10,
